Ins promoter up: MIN6 insulin promoter up-regulation; MIN6 insulin promoter-GFP reporter, high-content imaging; active compounds read high; z-score at 5 µM; actives 0.3% (n = 190,000); AID 1625;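 active = z-score above 3 at 5 µM with at least 500 cells counted in the well; inconclusive = wells under 500 cells, flagged as cytotoxic or low count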
Autophagy mod: autophagy modulation, high-content screen. AID 463193. calls only at 10 µM (by protocol). MEF GFP-LC3 puncta imaging; test concentration mostly 10 µM. actives 0.98% (n = 190,000);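 active = percentage of spot-positive cells more than 3 SD above its plate mean, without a fluorescence outlier flag or 80% toxicity; inconclusive = no clear call, values can overlap the other calls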;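 also: spot-positive cell cutoff set from DMSO-treated cells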
eIF4E 4G PPI: inhibitors of eIF4E and eIF4G interaction in translation initiation; P63073+Q04637; TR-FRET eIF4E-eIF4GI(517-606) binding, 2 h; inhibition, % at 21.7 µM; actives 0.37% (n = 220,000); AID 782;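 active = inhibition above about 30%, limit read from the data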;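 also: 0% = full FRET control wells and 100% = background wells lacking eIF4GI fragment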
PERK inhibitor: blocks human PERK kinase | Q9NZJ5 | CHO PERK-DD fusion, SEAP luminescence translation reporter | inhibition, % at 5.6 µM | actives 0.17% (n = 220,000) | AID 1416;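 active = inhibition above the mean inhibition of all tested compounds plus 3 SD, set separately per screening campaign, cut at about 2.9% in these data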;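 also: PERK kinase domain activated by AP20187 dimerizer at 100 nM; 0% = DMSO with dimerizer and 100% = rapamycin at 8.4 µM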
Target sequence (Q9NZJ5 whole entry, looked up, the tested form may be a part): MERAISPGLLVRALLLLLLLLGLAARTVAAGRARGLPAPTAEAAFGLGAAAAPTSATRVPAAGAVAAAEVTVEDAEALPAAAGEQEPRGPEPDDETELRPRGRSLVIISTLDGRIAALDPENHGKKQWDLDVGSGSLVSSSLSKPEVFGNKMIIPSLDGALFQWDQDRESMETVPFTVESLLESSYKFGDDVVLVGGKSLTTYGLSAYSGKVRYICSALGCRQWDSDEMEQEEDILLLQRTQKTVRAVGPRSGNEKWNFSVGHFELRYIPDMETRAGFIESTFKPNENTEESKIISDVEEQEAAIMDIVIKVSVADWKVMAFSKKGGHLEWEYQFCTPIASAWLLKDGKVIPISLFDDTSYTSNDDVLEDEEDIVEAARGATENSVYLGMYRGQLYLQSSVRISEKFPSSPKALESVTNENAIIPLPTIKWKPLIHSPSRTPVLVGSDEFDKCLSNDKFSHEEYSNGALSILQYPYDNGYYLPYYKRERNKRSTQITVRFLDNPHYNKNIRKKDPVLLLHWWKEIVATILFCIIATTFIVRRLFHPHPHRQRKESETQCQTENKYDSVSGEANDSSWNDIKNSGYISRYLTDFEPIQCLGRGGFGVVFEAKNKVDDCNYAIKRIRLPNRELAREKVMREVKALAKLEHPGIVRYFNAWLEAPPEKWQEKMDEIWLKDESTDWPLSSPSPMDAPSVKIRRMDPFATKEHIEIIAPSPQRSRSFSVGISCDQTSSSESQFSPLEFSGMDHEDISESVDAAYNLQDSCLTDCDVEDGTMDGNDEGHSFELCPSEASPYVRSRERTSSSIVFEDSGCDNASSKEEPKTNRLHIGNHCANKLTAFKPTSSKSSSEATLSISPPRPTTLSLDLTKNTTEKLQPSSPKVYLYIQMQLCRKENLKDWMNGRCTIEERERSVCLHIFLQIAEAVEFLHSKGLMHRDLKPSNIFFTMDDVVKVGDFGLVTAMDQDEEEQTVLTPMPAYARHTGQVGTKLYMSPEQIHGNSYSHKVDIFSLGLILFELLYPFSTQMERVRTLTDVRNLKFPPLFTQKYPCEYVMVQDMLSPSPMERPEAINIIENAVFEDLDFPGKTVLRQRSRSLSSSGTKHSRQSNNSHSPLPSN
INS promoter inh: TRM-6 insulin promoter activity inhibition. TRM-6 cells (human fetal islet line), insulin promoter-eGFP reporter, imaging; reporter expression induced with tamoxifen. inhibition, % at 2 µM. actives 0.9% (n = 130,000). AID 1273;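 active = inhibition above the mean plus 3 SD, with well images judged a real hit on visual review, cut at about 60% in these data, passing the limit was not always enough; inconclusive = inhibition over the cutoff but images rejected on review; inactive = inhibition not above the cutoff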
An asterisk follows results filed as active; i = inactive; ? = inconclusive; . = not tested or not shown; + = active, no number; [ ] = dose if it differs, or a comment. Rows were chosen to be rich in hits. Some 2% of all compounds tested hit in one or more screens of this group.

SMILES	Ins promoter up	Autophagy mod	eIF4E 4G PPI	PERK inhibitor	INS promoter inh
COc1nc(C)nc(NC(=O)NS(=O)(=O)c2ccc(C)cc2)n1	0.05	i	2.5	0.4	41.4
COc1ccc(/C=C2\SC(=S)N(C(Cc3ccccc3)C(=O)O)C2=O)cc1 (centres undefined)	0.95	i	4.0	0.3	.
Cn1c(=S)n(C)c2ccccc21	.	i	-0.9	0.5	41.7
COc1ccc(C2C=C(c3cccs3)Nc3nc(CCCO)nn32)cc1 (centres undefined)	5.85*	i	.	-0.4	-83.3
O=C1NC(=S)N/C1=C\c1ccc(N2CCOCC2)cc1	1.14	i	-2.5	0.3	15.0
O=C(COc1ccc(Cl)cc1Br)NC(=O)NCc1ccccc1	-0.25	i	3.3	0.4	-91.8
COc1ccc(CCN2C(=O)C3C4C=CC(C4)C3C2=O)cc1OC (centres undefined)	.	i	5.3	-0.1	11.1
O=C(CSc1nc2ccc(Cl)cc2o1)NCc1ccc2c(c1)OCO2	3.95*	i	-7.6	-1.1	3.3
CCNc1nc(SC)nc(N(C#N)CC(=O)OC)n1	-0.03	i	-9.8	-0.2	42.9
CN1C(=O)c2ccc(N3CCCC3)cc2C1=O	.	i	0.1	-0.1	29.6
COCCN1C(=O)/C(=C/c2ccc(N3CCCC3)cc2)SC1=S	.	+	-0.3	0.7	.
COC(=O)c1ccc(N2CCN(C)CC2)c(NC(=O)COc2ccc(OC)cc2)c1	.	+	2.2	-1.4	9.1
COc1ccc(/C=C/C(=O)N[C@@H](C)C(=O)O)cc1	0.39	i	5.9	3.4*	-7.1
Cc1ccccc1NC(=O)C[n+]1cc(-c2ccccc2)n2c1CCC2	-0.11	.	-5.1	0.1	.
CCOC(=O)c1nn(-c2ccccc2)c2nnc(Cc3ccc(C)cc3)c(=O)n12	0.05	i	1.1	-0.6	76.9*
CCOc1ccc(NC(=O)Cn2c(=O)oc3ccccc32)cc1	3.64*	i	0.3	-0.3	7.1
O=P(Cc1ccccn1)(c1ccccc1)c1ccccc1	-0.2	i	-5.8	0.5	-37.9
CCN(CC)CCOC(=O)c1ccc(NC(=O)/C=C/c2cccs2)cc1	-0.12	i	-3.9	-0.6	8.0
COc1ccc(N2C(S)=C(C#N)C(=O)NC2c2ccc(OC)c(OC)c2)cc1 (centres undefined)	0.36	i	0.1	1.8	.
N=c1sccn1CC(=O)Nc1cc(Cl)ccc1[N+](=O)[O-]	0.2	+	1.8	-0.6	.
CC(c1ccccc1)N1C(=O)c2ccccc2C1O (centres undefined)	0.24	i	2.0	0.5	.
CN(C)S(=O)(=O)c1cccc(NC(=O)CN2C(=O)C3C4C=CC(C4)C3C2=O)c1 (centres undefined)	0.12	i	0.0	0.9	-25.6
Cc1ccccc1OCCNc1cc(N2CC(C)NC(C)C2)ccc1[N+](=O)[O-] (centres undefined)	-1.13	+	2.1	-0.9	.
CC1=C(C)SC(=C(C#N)c2nnc(N3CCOCC3)n2-c2ccccc2)S1	0.13	.	.	.	.
CCOC(=O)C(C(=O)NCc1cccc(OC)c1)c1ncc(C(F)(F)F)cc1Cl (centres undefined)	0.66	i	4.7	-0.4	-42.4
SMILES	Ins promoter up	Autophagy mod	eIF4E 4G PPI	PERK inhibitor	INS promoter inh
CCc1ccc(N/C(N)=N/c2nc(CSc3ccccn3)cc(=O)[nH]2)cc1	-1.1	i	-5.3	0.7	30.4
COc1cccc(NC(=O)COc2ccc(N3CC(C(=O)NCC(C)C)CC3=O)cc2)c1 (centres undefined)	-0.35	i	72.2*	0.2	-202.3
O=C(O)CSc1ncnc2scc(-c3ccc(Br)cc3)c12	0.54	.	-2.4	3.6*	.
CCOC(=O)c1c(NC(=O)CC(C)C)sc(C(C)=O)c1C	-1.41	i	-3.9	0.2	62.5
CC1CN=C(N(C(=O)Nc2ccccc2)c2ccc(F)cc2)S1 (centres undefined)	0.47	i	2.1	0.9	.
O=[N+]([O-])c1ccc(NC(=S)NCC(c2cccnc2)N2CCOCC2)cc1 (centres undefined)	-0.76	i	2.5	1.3	20.0
Cc1ccc(NC(=O)CN(Cc2ccccc2)S(C)(=O)=O)cc1C	-0.02	i	2.2	0.0	-32.4
Nc1c(C(=O)Nc2nc3ccccc3s2)sc2nc(-c3cccs3)ccc12	.	+	13.1	1.3	-196.2
Cc1ccc(NC(=O)C2CC(=O)n3ncnc3N2)cc1C (centres undefined)	0.1	i	-5.0	0.5	54.5
CS(=O)(=O)Nc1ccccc1C(=O)Nc1cc(Cl)cc(Cl)c1	0.13	i	1.2	1.8	35.7
CC1CCCC(NCC(O)COC(c2ccc(F)cc2)c2ccc(F)cc2)C1C (centres undefined)	-1.92	+	6.0	0.5	.
CCCN(CCC)c1nc(C)cc(C(C#N)c2nc3ccccc3o2)n1 (centres undefined)	-0.33	+	-6.2	-0.6	.
COc1ccc(N/N=C(/C#N)S(=O)(=O)c2nsc(C)c2C#N)cc1	-0.53	i	-7.0	-1.7	-17.9
Cc1ccc(C(=O)N[C@@H](C)CN2C3=NC[C@H](C(C)C)N3C[C@H]2Cc2ccc(O)cc2)cc1Br	-0.36	+	8.5	0.8	.
CCCN(C(=O)c1cccs1)c1nnc(-c2ccncc2)s1	0.21	i	-4.6	0.5	.
COc1ccc(OC)c(Nc2ncnc3c2cnn3-c2cccc(C)c2)c1	-0.25	+	0.1	-0.1	12.5
COc1cc(-c2nc3ccccc3s2)ccc1O	-0.02	i	-0.2	-0.4	-28.6
O=C(NCCCn1ccnc1)c1cc([N+](=O)[O-])cc([N+](=O)[O-])c1	0.27	i	2.8	0.6	73.3*
CCOc1ccc(C2=Nn3cnnc3SC2)cc1	0.59	i	-1.4	1.7	40.0
COc1ccc(C(OCC2CO2)c2ccc(OC)cc2)cc1 (centres undefined)	0.24	i	1.6	0.5	76.9*
COc1ccc(CNCC(O)(c2ccc(F)cc2)c2ccc(F)cc2)cc1	0.56	+	2.6	0.3	-14.3
C/C(CC(=O)Nc1cccnc1)=N\NC(=O)C(=O)NC(C)C	0.25	.	3.8	0.9	.
COc1cccc(N2CCN(c3ncnc4c3[nH]c3ccc(F)cc34)CC2C)c1 (centres undefined)	-3.69	+	-10.4	-0.6	50.0
CCC(=O)Nc1cccc(-n2nnnc2SCC(=O)N2CCCCC2)c1	-0.2	i	0.3	0.4	5.3
N#CC(C(=O)Nc1ccccc1)=C1Nc2ccccc2N1	0.57	i	0.0	-2.3	10.0
CC1(C)Cn2c(nnc2-c2cccc(O)c2)S1	-0.07	i	4.1	1.2	90.9*
Cc1c(C(=O)O)nn(-c2ccccc2)c(=O)c1C#N	0.19	i	-0.2	0.8	.
CN1CCN(C(=O)CN(C)S(=O)(=O)c2ccc3ccccc3c2)CC1	-1.79	+	-2.0	-0.4	55.6
COCCNC(=O)CCCn1c(=O)c2cc(OC)c(OC)cc2n(CC(=O)NCCC2=CCCCC2)c1=O	-0.5	i	9.6	1.0	75.0*
COc1cccc2sc(Nc3nnc(-c4ccccc4Cl)o3)nc12	.	+	-1.1	-1.1	.
